In the library only some 11% were active in any assay of this set; here they are far more common.
IMPase cell inh – membrane-permeable compound that blocks inositol monophosphatase. P97697. CHO-M1 cells, IP1 accumulation, HTRF TR-FRET ratio. inhibition (IP1 accumulation), % at 46.1 µM. 120,000 tested, under 10 active. AID 901; active = well fitted curve in the direction sought with a large enough effect in the signal ratio, not every such curve was filed as active; inconclusive = small, poorly fitted or top-dose-only effect, or a change in a side signal; inactive = no such curve, though single readings can be large or run the other way; the % refers to the signal ratio;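 also: cells stimulated with carbachol in lithium chloride buffer; plate controls were DMSO basal wells for no effect and reference inhibitor wells for full effect; higher means more IMPase inhibition seen as more IP1 and lower FRET ratio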
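Cellular IMPase inhibition is scored as a rise in cytosolic IP1, detected by competitive TR-FRET between d2-labelled IP1 and a europium anti-IP1 antibody. M1-expressing CHO cells were stimulated with carbachol for 30 min at 37C, with lithium (50 mM LiCl) present in the buffer.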
HPGD block – HPGD (human) dehydrogenase inhibition; AID 894; Potency, µM, without a hit: at the top dose activity change, negative = inhibition, actives largely listed as inhibitors; purified HPGD, NADH fluorescence kinetic, PGE2 substrate; actives 4.3% (n = 150,000); also: potency is read from the fitted curve at half-maximal effect
Target sequence (P15428 whole entry, looked up): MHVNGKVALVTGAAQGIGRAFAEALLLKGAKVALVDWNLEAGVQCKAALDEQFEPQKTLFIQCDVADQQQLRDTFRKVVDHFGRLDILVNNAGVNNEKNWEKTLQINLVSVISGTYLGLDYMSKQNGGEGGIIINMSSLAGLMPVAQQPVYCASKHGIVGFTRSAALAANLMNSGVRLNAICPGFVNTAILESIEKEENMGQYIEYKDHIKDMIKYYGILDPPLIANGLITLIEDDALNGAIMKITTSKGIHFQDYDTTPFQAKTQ
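20 nM HPGD preincubated 15 min at room temperature with compound in 50 mM Tris-HCl pH 8, 0.01% Tween 20. Started with 1 mM NAD+ and 30 uM prostaglandin E2; NADH fluorescence (360/450 nm) read 5 times over 30-s intervals, last minus first.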
PNC assembly inh – inhibitors of perinucleolar compartment assembly | AID 2417 | actives 3.1% (n = 140,000) | PC3M PTB-GFP, PNC prevalence imaging, 16 h; hits give low values | activity change (PNC), negative = inhibition, % at 10 µM;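 active = readout at or below -70, meaning at least 70% loss of cells showing the perinucleolar compartment, a nuclear body marking cancer cells; inconclusive = readout between -30 and a set limit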;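 also: plate controls were DMSO wells for no effect and camptothecin positive control wells for full effect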
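Read-out is percentage of cells bearing a perinucleolar compartment, from automated 20x imaging of fixed, Hoechst-stained PC3M PTB-GFP cells. Cells were seeded 4 h, then exposed 16 h to compound (23 nl of library stock) in duplicate plates.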
ALDH1A1 inh – blocks purified human ALDH1A1 activity | Potency, µM (titrated, usually from 75.3 µM), for inactives: at the highest dose activity, negative = inhibition, usual class: inhibitors | Purified ALDH1A1, NADH fluorescence, propionaldehyde substrate | AID 1030 | actives 7.3% (n = 220,000);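 also: potency is read from the fitted curve at half-maximal effect; plate controls were no enzyme wells and a reference inhibitor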
Target sequence (P00352 whole entry, looked up): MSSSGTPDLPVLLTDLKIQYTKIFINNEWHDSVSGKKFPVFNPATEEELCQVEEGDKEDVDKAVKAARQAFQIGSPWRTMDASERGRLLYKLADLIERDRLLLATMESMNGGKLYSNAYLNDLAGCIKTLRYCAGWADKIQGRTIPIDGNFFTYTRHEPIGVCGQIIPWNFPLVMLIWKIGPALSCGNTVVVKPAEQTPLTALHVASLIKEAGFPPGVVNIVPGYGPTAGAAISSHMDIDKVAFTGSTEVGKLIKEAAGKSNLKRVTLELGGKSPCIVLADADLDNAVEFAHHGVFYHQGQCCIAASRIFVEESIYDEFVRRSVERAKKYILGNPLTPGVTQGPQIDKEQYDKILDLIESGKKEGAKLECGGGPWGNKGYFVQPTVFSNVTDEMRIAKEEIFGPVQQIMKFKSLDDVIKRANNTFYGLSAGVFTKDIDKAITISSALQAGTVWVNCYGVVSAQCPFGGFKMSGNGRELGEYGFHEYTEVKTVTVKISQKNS
IMPase Li inh – cell-permeable IMPase inhibitors with lithium potentiation; CHO-M1 cells, IP1 TR-FRET (IP-One), carbachol + lithium; Potency, µM (highest dose often 59.4 µM), for the others: top-dose activity, negative = IMPase inhibition, usual class: inhibitors; actives 0.35% (n = 210,000); active = well fitted inhibition curve with a large enough effect; inconclusive = small, poorly fitted or top-dose-only effect; inactive = no such curve, though single readings can be large or run the other way;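 also: IP1 builds up when IMPase is blocked and the TR-FRET signal falls; potency is read from the fitted curve at half-maximal effect; plate controls were basal vehicle for no effect and high inhibitor control for full effect; nearly all actives have a fitted effect of over 50% in size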
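CHO-M1, 2000 cells/well, 16–30 h culture; cpd + low Li+, 30 min 37C; lysis with d2-IP1/Eu-anti-IP1 Ab, 10 min RT; TR-FRET 665/620 ratio and 620 channel; AC50 via Hill.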
* = called active by the depositor; ? = inconclusive; . = no result given; [ ] = remark or other dose. Unless noted, calls follow the shape of the dose curve; as a rule, active = well fitted inhibition curve with a large enough effect (not every such curve was filed as active); inconclusive = small, poorly fitted or top-dose-only effect, or another doubt; inactive = no such curve, though single readings can be large or run the other way. Unless noted, % is scaled to controls: 0 for no effect and ±100 for the full control effect.

SMILES | IMPase cell inh | HPGD block | PNC assembly inh | ALDH1A1 inh | IMPase Li inh
CN(C)c1cc[n+](CC(=O)Nc2ccc(OC(F)F)cc2)cc1 | . | . | . | 10.7% | .
O=S(=O)(c1ccccc1)c1nc(-c2ccco2)oc1NCCCn1ccnc1 | -3.8 | -23.2% | -24.5 | 25.1µM* | -14.0%[38.3 µM]
CC(C)NC(=O)c1ccc2c(=O)n(CC3CCCO3)c(=S)[nH]c2c1 (centres undefined) | . | . | . | 1.41µM* | -8.2%
NC(N)=N/N=C/c1cc([N+](=O)[O-])ccc1O | 1.2 | -13.4% | -115.1* | ? | 9.2%
C=CCNc1nc2c3ccccc3n(C(C)=O)c2s1 | 3.1 | -3.2% | -16.6 | 28.2µM* | 5.8%[38.3 µM]
O=C1N/C(=C/c2cccn2-c2ccc(F)cc2)C(=O)N1Cc1ccccc1 | -3.7 | -17.4% | 26.6 | 15.8µM* | -3.7%[38.3 µM]
Cc1ccc(-c2cc(C(=O)N3CCCC3)no2)cc1 | -3.0 | ? | 9.4 | ? | 8.6%[38.3 µM]
N#CC1=C(SCC(=O)NC23CC4CC(CC(C4)C2)C3)NC(=O)C(C#N)C12CCCCC2 (centres undefined) | 14.0 | -22.2% | 346.4 | 1.12µM* | 8.8%
Cc1cc(C)c(C#N)c(SCc2ccccc2[N+](=O)[O-])n1 | . | -19.3% | 24.9 | 17.8µM* | 3.0%
CC(C)c1nc(SCC(=O)Nc2nc3c(s2)CCCC3)c2ccccc2n1 | 6.0[1.84 µM] | ? | ? | -4.9% | 17.8%[38.3 µM]
Cc1ccc(S(=O)(=O)n2[nH]c(=O)c(CCO)c2C)cc1 | . | . | . | -9.9% | 0.5%
Cc1ccc(CNC(=O)CCS(=O)(=O)c2ccc(Br)s2)o1 | -1.5 | -16.2% | -1.8 | 22.4µM* | 26.0%[38.3 µM]
CC(C)=CC(=O)OCC(=O)Nc1ncc(Cl)c(C)c1Cl | 7.4 | -10.5% | 9.5 | -10.2% | -11.9%[38.3 µM]
COc1ccc(N2C(=O)CC(Sc3nnnn3-c3ccc(F)cc3)C2=O)cc1 (centres undefined) | . | . | . | 2.51µM* | 7.9%
Cc1cc2nnc(SC3CCCCN(C(=O)c4ccc(F)cc4)C3=O)n2c2ccccc12 (centres undefined) | -7.0 | ? | -8.1 | 17.8µM* | 11.5%[38.3 µM]
COC(=O)[C@H](C)NC(=O)[C@@H](C)CO | . | . | . | 9.5%[13.5 µM] | .
C[C@H]1C=C2C=C[C@H](C)[C@H](CC[C@@H]3C[C@@H](O)CC(=O)O3)[C@H]2[C@@H](OC(=O)[C@@H](C)CCO)C1 | 3.7 | -8.8% | . | ? | 0.5%
Cn1cc(/C=C2\SC(=O)NC2=S)c2ccccc21 | . | . | . | 1.41µM* | 10.7%
CC(=O)c1sc(NC(=O)c2ccco2)nc1-c1ccccc1 | 5.5 | 11.2µM* | 3.0 | 1.8% | -9.9%[38.3 µM]
CO[C@@H]1COC(=O)C/C=C\[C@H](C)COC(=O)[C@H](C)NC(=O)C/C=C\[C@H]1C | . | . | . | 10.9%[13.5 µM] | .
O=C(CCN1CCCCC1)N1CCc2c([nH]c3ccccc23)[C@H]1c1cccnc1 | . | -5.6% | . | 11.6%[13.5 µM] | 2.2%
Cc1sc(NC(=O)c2cc(-c3ccc(Cl)cc3)nc3ccccc23)c(C(N)=O)c1C | 8.6 | 12.6µM* | 24.7 | 25.1µM* | -0.4%[38.3 µM]
N#Cc1c(SCC(=O)O)nc(-c2ccccc2)c2c1CCCC2 | ? | . | 30.4 | 17.8µM* | .
Cc1ccc(S(=O)(=O)n2ccc(-c3ccc(OCc4c(F)cccc4Cl)cc3)n2)cc1 | -15.2 | -5.5% | -100.0* | 4.4% | 8.3%
COCCCNC(=S)NNC(=S)Nc1ccccc1 | . | . | . | 17.8µM* | .
SMILES | IMPase cell inh | HPGD block | PNC assembly inh | ALDH1A1 inh | IMPase Li inh
COc1cc([C@H](O)C(=O)O)ccc1O | 4.5 | . | . | . | .
CCOC(=O)c1ccc(NC(=O)CC2OCCN(CC)C2=O)cc1 (centres undefined) | -2.9 | -5.0% | -25.5 | 1.78µM* | 21.3%[38.3 µM]
Cc1cccc(N2C(=O)CCC2=O)n1 | . | 0.3% | -21.3 | 14.3% | -6.6%
C=C(C)[C@]12C[C@@H](C)[C@@]34OC(Cc5ccccc5)(O[C@@H]1[C@@H]3C=C(COC(=O)Cc1cc(OC)c(O)cc1I)C[C@]1(O)C(=O)C(C)=C[C@@H]41)O2 | . | -11.4% | . | -4.4% | 3.2%
Cc1nn(Cc2ccccc2)c(C)c1/C=N/NC(=O)c1cccnc1 | . | 31.6µM* | ? | -6.2% | -11.7%
N#Cc1ccc(CSc2nnc(-c3ccccc3)n2Cc2ccco2)cc1 | ? | -6.2% | -25.3 | -3.1% | 4.1%[38.3 µM]
O=C(COc1ccccc1)Nc1ccc(-c2nnc(-c3ccco3)o2)cc1 | 3.0 | ? | -13.3 | ? | 12.6µM*
CCOC(=O)COc1c(Br)cc(/C=C2\SC(=O)N(CC(=O)N3CCCC3)C2=O)cc1OC | -3.3 | -11.1% | 27.8 | 22.4µM* | 14.9%[38.3 µM]
CSc1nnc2c(n1)[nH]c1c(C)cccc12 | -2.9 | ? | -11.2 | -3.8% | -1.5%[38.3 µM]
CCOc1ccc(Br)cc1CNc1ccc2c(c1)OCCO2 | . | . | . | -10.1% | 15.4%
COc1ccc2c(c1)c1nnc(SC)nc1n2C | 2.8 | -12.3% | -88.4* | 6.9% | 0.1%[38.3 µM]
CC(=O)c1ccc(N2CCN(C(=S)Nc3cc(C)ccc3C)CC2)cc1 | 0.2 | -3.6% | -90.2* | 3.7% | 2.1%
CC(=O)N[C@@H](c1ccccc1)[C@]1(C)C[C@H]1[C@@H](C)C(=O)Nc1ccc2ccccc2c1 | . | -4.2% | . | -4.6% | 2.5%
Cc1cc(Cl)c(S(=O)(=O)NCc2ccccc2)cc1OCC(N)=O | -8.3 | -3.8% | -113.4* | -5.0% | -0.5%[38.3 µM]
CCN(CC)C(=O)CN(c1ccc(C)cc1)S(=O)(=O)c1ccc(SC)cc1 | 9.2 | -8.1% | 33.1 | 14.1µM* | 0.8%[38.3 µM]
O=S(=O)(c1ccccc1)N1CCC2(CC1)CN(c1ccccn1)C2 | . | -17.4% | . | ? | 11.3%
CNC(=S)N1N=C(c2ccc(C)cc2)CC1c1cc(OC)ccc1OC (centres undefined) | . | . | . | -4.4% | 9.3%
Cc1c(C(=O)OCC2CCCO2)[nH]c2c1C(=O)CC(c1ccc(N(C)C)cc1)C2 (centres undefined) | 6.8 | -12.4% | -7.1 | 11.2µM* | 48.8%[38.3 µM]
O=C(N/N=C/C1C(c2ccccc2)C1(Cl)Cl)c1cccc(Br)c1 (centres undefined) | 3.4 | -11.2% | -3.7 | 11.2µM* | 7.0%[38.3 µM]
COCCN(C)Cc1cn(-c2ccc(F)cc2F)nc1-c1ccccc1C | . | . | . | 25.1µM* | 18.7%
CC(C)=C[C@H]1[C@@H](C(=O)Oc2ccccc2C(C)C)C1(C)C | . | -10.8% | . | -1.8%[13.5 µM] | 6.1%
Cn1c(N2CCN(C(=O)NCc3ccccc3)CC2)nc2ccccc21 | 12.6 | -8.5% | ? | 3.98µM* | -9.9%[38.3 µM]
Cc1ccc(C)c(N2CCN(CCCNC(=O)c3nnc(Cc4ccc(F)cc4Cl)o3)CC2)c1 | 4.2 | . | . | . | .
CC(=O)Nc1ccc(S(=O)(=O)NCC2CCC(C(=O)NC3CCCCCC3)CC2)cc1 (centres undefined) | . | -18.1% | 5.9 | 11.2% | -8.1%
C=CCC(C(=O)OC)(C(=O)OC)c1ccccc1[N+](=O)[O-] | . | . | . | 4.4% | 9.1%
CC1CC[C@@]2(C(=O)O)CC[C@]3(C)C(=CCC4[C@@]5(C)CCC(O)C(C)(C)C5CC[C@@]43C)C2C1C (some centres undefined) | . | -1.5% | . | 5.8% | 7.7%
COc1ccc(CCN2C(=NC(=O)CCC(=O)O)SC3CS(=O)(=O)CC32)cc1OC (centres undefined) | 4.3 | -8.7% | -8.6 | 25.1µM* | 2.9%[38.3 µM]
O=S1(=O)NC(=NCCOCCO)c2ccccc21 | . | . | . | 3.0% | 2.0%
S=c1[nH]nc(-c2ccncc2)n1Cc1ccco1 | 3.0 | -10.7% | 23.2 | ? | -7.8%[38.3 µM]
O=c1[nH]c2cc3c(cc2cc1CN(Cc1nnnn1CC1CCCO1)C1CCCCC1)OCO3 (centres undefined) | -7.2 | -20.2% | -7.5 | ? | 27.0%[38.3 µM]

Compound activity as filed in PubChem BioAssay.
